High-throughput results (PubChem)
D1 agonist: activates the human D1 dopamine receptor; HEK293 T-REx D1 cells, calcium flux, agonist mode; P21728; 1% of 360,000 active; AID 504660; activation, % at 2 µM; also: 0% is about no effect
Target sequence (P21728 whole entry, looked up): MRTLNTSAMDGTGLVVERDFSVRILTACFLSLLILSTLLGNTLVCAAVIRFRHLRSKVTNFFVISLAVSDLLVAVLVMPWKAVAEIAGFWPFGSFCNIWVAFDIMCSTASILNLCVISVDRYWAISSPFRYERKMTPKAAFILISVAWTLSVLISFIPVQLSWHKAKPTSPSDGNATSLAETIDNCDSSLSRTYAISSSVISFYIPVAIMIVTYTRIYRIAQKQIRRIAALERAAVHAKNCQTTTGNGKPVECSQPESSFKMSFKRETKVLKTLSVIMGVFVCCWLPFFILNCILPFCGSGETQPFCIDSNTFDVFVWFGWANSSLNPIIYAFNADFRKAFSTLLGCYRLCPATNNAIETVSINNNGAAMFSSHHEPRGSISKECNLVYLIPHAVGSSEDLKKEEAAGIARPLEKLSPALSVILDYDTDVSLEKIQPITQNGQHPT
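Inducible HEK293 T-REx D1 cells, force-coupled to calcium signalling, were plated at 4000 cells/well with tetracycline and held overnight at 30 C. After no-wash calcium dye loading, compound-evoked calcium rise over 180 s flagged agonists.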
TRHR agonist: agonists of human TRH receptor | P34981 | TRHR cells, calcium flux fluo-8, FDSS agonist mode | activation, % at 2 µM | 0.18% of 360,000 active | AID 493084; also: 0% is about no effect
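Fluo-8-loaded TRHR cells; 10 s baseline, compound added, kinetic Ca2+ fluorescence read 1/s, agonist mode.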
D1 PAM: enhances dopamine response at the human D1 receptor. P21728. HEK293 TREx D1 cells, calcium flux, dopamine EC20 potentiation. potentiation, % at 10 µM. 0.036% of 360,000 active. AID 504651; in the data active = potentiation above about 30%; also: 0% is about no effect
D1 antagonist: antagonists of human D1 dopamine receptor | HEK293 TREx D1 cells, calcium flux, dopamine EC80; hits give low values | activity change, negative = inhibition, % at 10 µM | P21728 | 3.2% of 360,000 active; in the data active = activity change below about -30%; also: % is scaled to controls: 0 for no effect and ±100 for the full control effect
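Kinetic fluorescence of a calcium dye serves as the read-out. D1-expressing Hek293 Trex cells, induced overnight at 30 C, are exposed to compound for 180 s before an EC80 dopamine addition, then read 180 s further.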
TRHR PAM: TRH receptor (human) allosteric enhancement. TRHR cells, fluo-8 calcium fluorescence, EC20 TRH enhancement. AID 493056. enhancement, % at 2 µM. 0.66% of 360,000 active. P34981; in the data active = enhancement above about 30%; also: 0% is about no effect
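Enhancer read-out: after compound pinning and an initial kinetic agonist-mode read, an EC20 of TRH (10 nM final) was injected and fluo-8 calcium signal (Ex 480/Em 530) followed at 1 s/cycle for 100 cycles in TRHR-expressing cells.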
* hit, by the source's call. Only some compounds are listed: those with a hit (about 4.6% of all), similar ones and a draw of the others. Rule as the data show it, unless noted: active = activation above about 30%; inactive = the rest.

For CC(=O)Nc1nnc(/C=C/c2cccc([N+](=O)[O-])c2)s1 the results were D1 agonist -2.0, TRHR agonist -0.3, D1 PAM -0.7, D1 antagonist -54.4* and TRHR PAM -1.3.
Screening CC(C)NS(=O)(=O)c1ccc(N2C(=O)c3ccccc3C2=O)cc1 returned D1 agonist 12.0, TRHR agonist 1.1, D1 PAM -1.4, D1 antagonist -32.9* and TRHR PAM -7.0.
`CC(C)CNC(=S)N1CCC(c2nc(-c3ccc(F)cc3)no2)CC1` gave D1 agonist 19.4, TRHR agonist -0.2, D1 PAM -7.8, D1 antagonist -34.5* and TRHR PAM -6.4.
`CCOc1ccccc1NC(=S)NC(=O)C1CCCCC1` gave D1 agonist 2.8, TRHR agonist 0.2, D1 PAM 18.1, D1 antagonist 13.3 and TRHR PAM 2.6.
Screening Cc1ccccc1-c1noc(CSc2nc(-c3ccc(F)cc3)cc(=O)[nH]2)n1 returned D1 agonist -0.4, TRHR agonist -0.1, D1 PAM -5.8, D1 antagonist -4.7 and TRHR PAM 15.8.
`NC(=O)c1ccc(/C=N/O)nc1` gave D1 agonist 3.0, TRHR agonist 0.2, D1 PAM 1.2, D1 antagonist 3.3 and TRHR PAM 37.6*.
Screening O=C(O)CC1Sc2ccccc2NC1=O (stereo not drawn) returned D1 agonist 1.7, TRHR agonist 0.1, D1 PAM 3.5, D1 antagonist -14.9 and TRHR PAM 1.6.
`CCOC(=O)N1CCC(NC(=O)C2CCN(S(=O)(=O)c3cccc4cccnc34)CC2)CC1` gave D1 agonist 2.8, TRHR agonist -1.4, D1 PAM -4.2, D1 antagonist -6.8 and TRHR PAM -14.4.
Screening CCc1cn(C2CC(O)C(CO)O2)c(=O)[nH]c1=O (stereo not drawn) returned D1 agonist 2.2, TRHR agonist -0.7, D1 PAM -3.6, D1 antagonist -34.7* and TRHR PAM 0.5.
CC1CCC(=NNc2ccc(C(F)(F)F)cc2[N+](=O)[O-])CC1 (stereo not drawn) was read as D1 agonist 4.4, TRHR agonist 0.3, D1 PAM 0.6, D1 antagonist 7.5 and TRHR PAM -0.6.
CCc1ccc(NC(=O)Cn2c(-c3cncs3)nc3ccccc32)cc1 was read as D1 agonist -0.5, TRHR agonist -1.4, D1 PAM 0.8, D1 antagonist 1.4 and TRHR PAM -1.8.
`O=C(Cc1csc(-c2ccc(F)cc2)n1)Nc1cccc(S(=O)(=O)NC2=NCCC2)c1` gave D1 agonist 0.8, TRHR agonist 0.1, D1 PAM -15.4, D1 antagonist -30.3* and TRHR PAM 8.1.
Screening Cc1cccc(NC(=O)CSc2nc3ccccc3nc2N2CCCCC2)c1C returned D1 agonist -0.6, TRHR agonist -0.9, D1 PAM -2.2, D1 antagonist -3.3 and TRHR PAM 1.7.
Screening O=C(O)Cc1nnc(-c2cc3ccccc3[nH]2)s1 returned D1 agonist 0.5, TRHR agonist 1.0, D1 PAM 8.6, D1 antagonist -36.6* and TRHR PAM 1.3.
Screening COC(=O)c1ccccc1S(=O)(=O)N1CCC(C(=O)OCc2cccc(OC)c2OC)CC1 returned D1 agonist 44.1*, TRHR agonist 1.5, D1 PAM -0.7, D1 antagonist -39.1* and TRHR PAM 3.5.
COc1ccc(-c2noc(N3CCC(C(=O)Nc4ccc(OC)cc4OC)CC3)n2)cc1 was read as D1 agonist 9.1, TRHR agonist 0.1, D1 PAM -13.8, D1 antagonist -31.4* and TRHR PAM 2.1.
Cc1ccccc1-n1c(CSC(=N)N)nc2ccccc2c1=O was read as D1 agonist 1.5, TRHR agonist 0.0, D1 PAM 1.5, D1 antagonist -41.5* and TRHR PAM 5.3.
Screening CCOc1ccccc1NC(=O)C1CCN(S(=O)(=O)c2ccc3[nH]c4c(c3c2)CCCCC4)CC1 returned D1 agonist 3.2, TRHR agonist 0.4, D1 PAM -1.7, D1 antagonist -0.6 and TRHR PAM 14.0.
`CCOC(=O)c1c(C)c(C(=O)NCc2ccc(Cl)cc2)c(C)n1C` gave D1 agonist 1.4, TRHR agonist 0.2, D1 PAM -5.3, D1 antagonist 5.6 and TRHR PAM 34.8*.
O=C(N/N=C/c1ccco1)Nc1ccccc1 was read as D1 agonist 4.5, TRHR agonist 0.3, D1 PAM 2.6, D1 antagonist 15.8 and TRHR PAM 7.4.
`CC(CC12CC3CC(CC(C3)C1)C2)NCc1ccccc1O` (stereo not drawn) gave D1 agonist 15.7, TRHR agonist 0.9, D1 PAM -13.0, D1 antagonist -0.7 and TRHR PAM 7.2.
O=C(N/N=C/c1cccc(O)c1)N/N=C/c1cccc(O)c1 was read as D1 agonist 0.9, TRHR agonist -0.4, D1 PAM 10.3, D1 antagonist -7.5 and TRHR PAM 11.1.
For Cn1c(SCc2ccccc2Cl)nc(=O)c2c1NC(=O)CC2c1cc(F)ccc1F (stereo not drawn) the results were D1 agonist -0.6, TRHR agonist -0.4, D1 PAM -0.1, D1 antagonist -11.9 and TRHR PAM -7.0.
COc1ccc2c(c1)CC(C(=O)NCCN1CCN(c3cccc(Cl)c3)CC1)CO2 (stereo not drawn) was read as D1 agonist 24.0, TRHR agonist -0.1, D1 PAM -1.6, D1 antagonist -47.0* and TRHR PAM -3.9.
CC(NC(=O)c1ccco1)C(=O)N1CCN(c2ccccc2)CC1 (stereo not drawn) was read as D1 agonist 0.5, TRHR agonist 1.3, D1 PAM -1.8, D1 antagonist -29.4 and TRHR PAM -3.3.
COc1ccc(NC(=O)/C(C#N)=C/c2ccc(C)o2)cc1 was read as D1 agonist -1.6, TRHR agonist -1.7, D1 PAM -0.2, D1 antagonist -13.5 and TRHR PAM 7.9.
For CCOC(=O)N1CCC(Nc2ncnc3c2cnn3-c2ccc(C)cc2C)CC1 the results were D1 agonist 0.8, TRHR agonist -0.3, D1 PAM -3.9, D1 antagonist -31.1* and TRHR PAM 29.8.
Screening Cc1cc(NC(=O)CCSc2nc(-c3ccco3)cc(C(F)(F)F)n2)no1 returned D1 agonist 54.9*, TRHR agonist -0.1, D1 PAM -4.0, D1 antagonist -13.0 and TRHR PAM -1.1.
For CCc1c(CN2CCN(c3cccc(C)c3C)CC2)csc1C the results were D1 agonist 0.7, TRHR agonist 0.1, D1 PAM -2.0, D1 antagonist 2.0 and TRHR PAM 4.0.
Screening O=C(Cc1ccc(F)cc1)NCc1ccc2c(c1)CCN2C(=O)c1ccc(F)cc1 returned D1 agonist 2.3, TRHR agonist -0.8, D1 PAM -3.9, D1 antagonist 4.0 and TRHR PAM 1.8.
